The results in this text go back to PubChem BioAssay (NCATS).

The nature of assay [1]: qHTS profiling of the MIPE4 collection as inhibitors of Plasmodium falciparum (3D7) proliferation (AID 743344).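 Also: scaled between DMSO vehicle wells and 0.29 µM artemisinin as full inhibition.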 To be noted: P. falciparum 3D7 in erythrocytes, SYBR Green DNA fluorescence, 72 h; at 28.5 µM unless noted. The method, boiled down: (§1)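 Parasite DNA was quantified by SYBR Green I fluorescence (ex 485, em 535 nm) after overnight lysis in saponin/Triton buffer at room temperature. Cultures at 0.3% parasitemia and 2.5% hematocrit were first exposed to compound for 72 h at 37 C; signals were normalised to artemisinin (0.29 uM) and vehicle wells.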

A short description of assay [2]: qHTS profiling of the MIPE4 collection as inhibitors of Plasmodium falciparum (DD2) proliferation (AID 743345). Particulars: P. falciparum Dd2 in erythrocytes, SYBR Green DNA, 72 h; at 28.5 µM unless noted. The gist of the method: as §1
Assay [3] in a line: qHTS profiling of the MIPE4 collection as inhibitors of Plasmodium falciparum (DD2) proliferation (Rep 2) (AID 743346). To be noted: P. falciparum Dd2 in erythrocytes, SYBR Green DNA, 72 h; at 28.5 µM unless noted. The gist of the method:
as §1

Assay [4] in a line: qHTS profiling of the MIPE4 collection as inhibitors of Plasmodium falciparum (HB3) proliferation (AID 743347).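 Also: plate controls were DMSO vehicle wells for no effect and artemisinin wells for full effect.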 To be noted: P. falciparum HB3 in erythrocytes, SYBR Green DNA, 72 h; at 28.5 µM unless noted. The gist of the method: as §1

Turning to `CC(=O)SCC(Cc1ccccc1)C(=O)NCC(=O)OCc1ccccc1` (centres undefined), the parasite growth, % of DMSO control in assay [1] came to 43.2%. In addition, in assay [2], the parasite growth remaining, % of DMSO control (lower = more inhibition) worked out at 97.5%. Besides, the parasite growth, % of control (lower = inhibition) in assay [3] is 60.4%.
In turn, `Cc1cc(-c2nnc3n2CCCCC3)c(C)n1-c1ccccc1` returned a parasite growth, % of DMSO control in assay [1] of 23%. Besides, in assay [2], the parasite growth remaining, % of DMSO control (lower = more inhibition) was determined as 36.9%. Also, the parasite growth, % of control (lower = inhibition) in assay [3] stood at 26.6%. Also, in assay [4], the growth, % of control was determined as 16.4%.
Take `COc1ccc(C(C)=O)c(O)c1`: in assay [1], the parasite growth, % of DMSO control turned out to be 86.4%. Besides, the parasite growth remaining, % of DMSO control (lower = more inhibition) in assay [2] was determined as 98.8%. Besides, in assay [3], the parasite growth, % of control (lower = inhibition) worked out at 131%. The molecule further showed a growth, % of control in assay [4] of 95.8%.
In the case of `C[C@](Cc1c[nH]c2ccccc12)(NC(=O)OC1C2CC3CC(C2)CC1C3)C(=O)NC[C@H](NC(=O)CCC(=O)O)c1ccccc1` (some centres undefined), the parasite growth, % of DMSO control in assay [1] came out at 10%. In addition, in assay [2], the parasite growth remaining, % of DMSO control (lower = more inhibition) worked out at 36.8%. The parasite growth, % of control (lower = inhibition) in assay [3] amounted to 30.8%.
For `Nc1nc(=O)n([C@H]2CSC(CO)O2)cc1F` (some centres undefined), in assay [1], the parasite growth, % of DMSO control amounted to 399%. Moreover, in assay [2], the parasite growth remaining, % of DMSO control (lower = more inhibition) turned out to be 99.2%. The parasite growth, % of control (lower = inhibition) in assay [3] is 160%. The molecule further returned a growth, % of control in assay [4] of 250%.
`CCCCC(=O)O[C@]1(C(=O)CO)[C@@H](C)C[C@H]2[C@@H]3CCC4=CC(=O)C=C[C@]4(C)[C@@]3(F)[C@@H](O)C[C@@]21C` came in with a parasite growth, % of DMSO control in assay [1] of 13.5%. For the same molecule, the parasite growth remaining, % of DMSO control (lower = more inhibition) in assay [2] came out at 78.8%. Further, the parasite growth, % of control (lower = inhibition) in assay [3] was found to be 54.9%.
As to `Cn1cc(C2=C(c3c4n(c5ccccc35)CCC(CN)C4)C(=O)NC2=O)c2ccccc21` (centres undefined), in assay [1], the parasite growth, % of DMSO control was determined as 3.66%. The parasite growth remaining, % of DMSO control (lower = more inhibition) in assay [2] worked out at 5.71%. Also, the parasite growth, % of control (lower = inhibition) in assay [3] turned out to be 11%. In addition, the growth, % of control in assay [4] was determined as 3.72%.
Take `C[C@]12C=CC(=O)N[C@@H]1CC[C@H]1[C@H]3CC[C@@H](C(=O)Nc4cc(C(F)(F)F)ccc4C(F)(F)F)[C@@]3(C)CC[C@@H]12`: in assay [1], the parasite growth, % of DMSO control was 9.6%. Moreover, in assay [2], the parasite growth remaining, % of DMSO control (lower = more inhibition) came out at 9.12%. For the same molecule, the parasite growth, % of control (lower = inhibition) in assay [3] is 23.9%. The molecule also had a growth, % of control in assay [4] of 26.4%.
The matching figures for `Nc1nc2c(c(=O)[nH]1)N(C=O)[C@H](CNc1ccc(C(=O)N[C@@H](CCC(=O)O)C(=O)O)cc1)CN2`: 106%, 96.2%, 86.2% and 103%.
In the case of `Nc1nc(=O)n([C@H]2C[C@H](O)[C@@H](CO)O2)cc1F`, the parasite growth, % of DMSO control in assay [1] is 99.5%. The parasite growth remaining, % of DMSO control (lower = more inhibition) in assay [2] is 95.7%. In addition, the parasite growth, % of control (lower = inhibition) in assay [3] was determined as 85.7%. Besides, the growth, % of control in assay [4] stood at 107%.
With `N#CC(=C(N)Sc1ccc(N)cc1)c1ccccc1C(F)(F)F`, in assay [1], the parasite growth, % of DMSO control was 24.4%. Also, the parasite growth remaining, % of DMSO control (lower = more inhibition) in assay [2] worked out at 69.5%. The parasite growth, % of control (lower = inhibition) in assay [3] came to 33.9%.
For `C#C[C@]1(O)CC[C@@H]2[C@@H]3CCC4=CC(=O)CC[C@@H]4[C@H]3CC[C@@]21CC`, in assay [1], the parasite growth, % of DMSO control worked out at 28%. Besides, the parasite growth remaining, % of DMSO control (lower = more inhibition) in assay [2] amounted to 79.2%. Moreover, in assay [3], the parasite growth, % of control (lower = inhibition) is 51.5%.
With `NC(=O)N1CCC(CC(=O)N2CCC([C@H]3c4ncc(Br)cc4CCc4cc(Cl)cc(Br)c43)CC2)CC1`, the parasite growth, % of DMSO control in assay [1] is 5.47%. For the same molecule, in assay [2], the parasite growth remaining, % of DMSO control (lower = more inhibition) was 10.6%. Further, the parasite growth, % of control (lower = inhibition) in assay [3] worked out at 13.1%.
`Cc1ncc(-c2ccnc(Nc3ccc(S(C)(=O)=O)cc3)n2)n1C(C)C` came in with a parasite growth, % of DMSO control in assay [1] of 6.84%. Besides, the parasite growth remaining, % of DMSO control (lower = more inhibition) in assay [2] was 19.3%. Further, the parasite growth, % of control (lower = inhibition) in assay [3] is 10.8%. The same molecule registered a growth, % of control in assay [4] of 7.75%.
The like results for `N#CC(=Cc1ccc(O)c(O)c1)C(=O)NCc1ccccc1` were, in that order, 42.9%, 87.2%, 51.8% and 48.1%.
The matching figures for `Oc1ccc([C@@H]2Oc3ccc(O)cc3[C@@H]3CCC[C@@H]32)cc1`: 43.6%, 90.8%, 47% and 81.1%.
On to `CC1(C)O[C@@H]2C[C@H]3[C@@H]4CCC5=CC(=O)C=C[C@]5(C)[C@@H]4[C@@H](O)C[C@]3(C)[C@]2(C(=O)CO)O1`, for which the parasite growth, % of DMSO control in assay [1] was determined as 7.1%. For the same molecule, in assay [2], the parasite growth remaining, % of DMSO control (lower = more inhibition) came out at 49.3%. Further, in assay [3], the parasite growth, % of control (lower = inhibition) stood at 7.43%.
Take `Oc1cc2c(cc1O)C1c3ccc(O)c(O)c3OCC1(O)C2` (centres undefined): the parasite growth, % of DMSO control in assay [1] stood at 13%. Moreover, the parasite growth remaining, % of DMSO control (lower = more inhibition) in assay [2] turned out to be 106%. In addition, the parasite growth, % of control (lower = inhibition) in assay [3] was 15.2%. This molecule displayed a growth, % of control in assay [4] of 9.94%.
In assay [1], `C[C@@]12C(=O)OC(=O)[C@@]1(C)C1CCC2O1` returned a parasite growth, % of DMSO control of 12.4%. The parasite growth remaining, % of DMSO control (lower = more inhibition) in assay [2] is 14.9%. Besides, the parasite growth, % of control (lower = inhibition) in assay [3] was found to be 13.5%.
As for `O=C1NCCc2[nH]c(-c3ccncc3)cc21`, in assay [1], the parasite growth, % of DMSO control came to 23.6%. In assay [2], the parasite growth remaining, % of DMSO control (lower = more inhibition) turned out to be 39%. Also, the parasite growth, % of control (lower = inhibition) in assay [3] worked out at 17.3%. The molecule further came in with a growth, % of control in assay [4] of 5.62%.
Molecule `O=C1CSC(=O)N1C(CCc1ccncc1)COc1ccc(-c2cccc([N+](=O)[O-])c2)cc1` (centres undefined) had a parasite growth, % of DMSO control in assay [1] of 17.8%. For the same molecule, in assay [2], the parasite growth remaining, % of DMSO control (lower = more inhibition) is 49.4%. In assay [3], the parasite growth, % of control (lower = inhibition) was 32.8%.
The matching figures for `CCCCOc1ccc(C(=O)Nc2ccc(F)cc2F)cc1`: 108%, 95.7% and 174%.
Molecule `COc1ccc(CCC(=O)c2c(O)cc(O[C@@H]3O[C@H](CO)[C@@H](O)[C@H](O)[C@@H]3O[C@@H]3O[C@@H](C)[C@H](O)[C@@H](O)[C@@H]3O)cc2O)cc1O` gave a parasite growth, % of DMSO control in assay [1] of 6.07%. Moreover, in assay [2], the parasite growth remaining, % of DMSO control (lower = more inhibition) is 17.8%. Besides, the parasite growth, % of control (lower = inhibition) in assay [3] worked out at 41.2%.
`CN[C@H]1[C@@H](O)[C@@H]2O[C@@H]3O[C@H](C)CC(=O)[C@]3(O)O[C@@H]2[C@@H](NC)[C@H]1O` had a parasite growth, % of DMSO control in assay [1] of 6.52%. For the same molecule, in assay [2], the parasite growth remaining, % of DMSO control (lower = more inhibition) was 85.6%. Further, the parasite growth, % of control (lower = inhibition) in assay [3] was found to be 19.2%.
The like results for `CCS(=O)(=O)Nc1ccc2[nH]c(O)c(C(=Nc3ccc(CN4CCCCC4)cc3)c3ccccc3)c2c1` were, in that order, 6.54%, 7.14% and 13.8%.
In the case of `CCOC(=O)[C@@H](N)Cc1ccc(-c2cc(O[C@H](c3ccc(Cl)cc3-n3ccc(C)n3)C(F)(F)F)nc(N)n2)cc1`, the parasite growth, % of DMSO control in assay [1] came to 5.93%. Besides, the parasite growth remaining, % of DMSO control (lower = more inhibition) in assay [2] was 28.1%. Moreover, in assay [3], the parasite growth, % of control (lower = inhibition) turned out to be 43.9%. The growth, % of control in assay [4] turned out to be 15.8%.
The matching figures for `C[C@@H](NCc1cc2ccccc2[nH]1)c1cccc2ccccc12`: 41.8%, 83.3%, 71.9% and 36.4%.
The like results for `COc1cc(OC)c(NC(=O)Nc2cc(C)on2)cc1Cl` were, in that order, 69.1%, 100%, 54.6% and 81.5%.
Turning to `CCOC(=O)[C@H](CCc1ccccc1)N[C@@H](C)C(=O)N1[C@@H](C(=O)O)C[C@H]2CCC[C@@H]21`, the parasite growth, % of DMSO control in assay [1] was 8.54%. For the same molecule, the parasite growth remaining, % of DMSO control (lower = more inhibition) in assay [2] stood at 9.73%. Besides, the parasite growth, % of control (lower = inhibition) in assay [3] amounted to 14.6%. In assay [4], this molecule came in with a growth, % of control of 4.34%.
For the molecule `COC(=O)[C@@H]1[C@H]2C[C@@H]3c4[nH]c5ccccc5c4CCN3C[C@@H]2CC[C@@H]1O`, in assay [1], the parasite growth, % of DMSO control stood at 79.9%. For the same molecule, the parasite growth remaining, % of DMSO control (lower = more inhibition) in assay [2] came out at 93.2%. Further, in assay [3], the parasite growth, % of control (lower = inhibition) was 69.1%. The growth, % of control in assay [4] came out at 66.3%.
The like results for `C[C@H]1O[C@H](O[C@H]2[C@H](O)[C@@H](O)[C@@H](O[C@H]3[C@H](O)[C@@H](O)C(O)O[C@H]3CO)O[C@H]2CO)[C@H](O)[C@@H](O)[C@H]1N[C@H]1C=C(CO)[C@@H](O)[C@H](O)[C@@H]1O` (some centres undefined) were, in that order, 92.3%, 127%, 88.4% and 103%.
As to `Cn1cnc2c(F)c(Nc3ccc(Br)cc3F)c(C(=O)NOCCO)cc21`, the parasite growth, % of DMSO control in assay [1] was 86.6%. In addition, the parasite growth remaining, % of DMSO control (lower = more inhibition) in assay [2] came to 88%. Further, the parasite growth, % of control (lower = inhibition) in assay [3] amounted to 76.8%. Besides, the growth, % of control in assay [4] stood at 84.6%.
As to `CC(C)N1[N]C(=C2C=c3cc(O)ccc3=N2)c2c(N)ncnc21`, the parasite growth, % of DMSO control in assay [1] is 9.52%. In addition, the parasite growth remaining, % of DMSO control (lower = more inhibition) in assay [2] turned out to be 13.1%. Moreover, the parasite growth, % of control (lower = inhibition) in assay [3] was found to be 10.7%. Further, in assay [4], the growth, % of control is 3.6%.
